A short description of assay [1]: NCI Yeast Anticancer Drug Screen. Data for the rad50 strain (AID 155).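 Further: 0% = growth of vehicle-only cultures of the same strain.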 The settings on record: S. cerevisiae rad50 strain growth inhibition, hits give high values. In outline: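 Relative growth inhibition (compound vs vehicle) was measured in yeast with a defined repair-gene alteration.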
Assay [2] in a line: NCI Yeast Anticancer Drug Screen. Data for the mec2-1 strain (AID 157). The settings on record: S. cerevisiae mec2-1 strain, hits give high values. The method in brief: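 Each compound was tested on mec2-1 yeast, a strain altered in DNA damage repair or cell cycle control. Growth inhibition is reported relative to vehicle.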
Assay [3] is described as follows: NCI Yeast Anticancer Drug Screen. Data for the sgs1 mgt1 strain (AID 161).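 Further: 0% = growth of cultures given vehicle only.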 To be noted: S. cerevisiae sgs1 mgt1 strain, hits give high values. In outline:
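Genetically altered yeast, compound exposure, growth inhibition relative to vehicle.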

The nature of assay [4]: NCI Yeast Anticancer Drug Screen. Data for the cln2 rad14 strain (AID 165).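 Further: 0% = growth equal to vehicle treated cultures.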 To be noted: S. cerevisiae cln2 rad14 strain, hits give high values. In outline: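 Test compounds were added to cln2 rad14 yeast cultures; inhibition of growth was then determined by comparison with vehicle treatment.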
Assay [5] can be described thus: NCI Yeast Anticancer Drug Screen. Data for the bub3 strain (AID 167). To be noted: S. cerevisiae bub3 mutant strain, hits give high values. In outline:
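Screening used yeast with an engineered genetic alteration affecting cell cycle control. Compound-exposed cultures were compared with vehicle cultures, and reduced growth was taken as inhibition.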

Assay [6] in a line: NCI Yeast Anticancer Drug Screen. Data for the mlh1 rad18 strain (AID 175). The settings on record: S. cerevisiae mlh1 rad18 strain growth inhibition, hits give high values. The method in brief: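 Inhibition values reflect reduced growth of mutant yeast versus vehicle-treated controls following compound exposure; the mutations affect DNA damage repair.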
Setting [7] is: at 5.0 µM (retest, dose inferred, filed as 0.5).
The mark [8] stands for this setting: at 50.0 µM (retest, dose inferred, filed as 5.0).

This is part of a sample that, as a whole, favours compounds with a hit. Of some 79,000 tested, about 15% had one in any assay. Values without a mark were called inactive. Calls of active or inactive are those of the source. No stated cut-off is given here; in the data, active means growth inhibition above about 70%; inactive means the rest.

With `Clc1nc2ccccc2nc1N1CCCCCC1`, the growth inhibition is 0% in assay [1] (setting [7]); 90% (active) in assay [1] (setting [8]); -17.5% in assay [1] (at 50.0 µM); 2% in assay [2] (setting [7]); 96% (active) in assay [2] (setting [8]); -7.05% in assay [2] (at 50.0 µM). For the same compound, the growth inhibition in assay [3] (setting [7]) was 1%; in assay [3] (setting [8]), 72% (active); in assay [3] (at 50.0 µM), 25.6%; in assay [4] (setting [7]), -5%; in assay [4] (setting [8]) it was 74% (active); in assay [4] (at 50.0 µM), -21.4%. In addition, the growth inhibition in assay [5] (setting [7]) was 9%; in assay [5] (setting [8]), 93% (active); in assay [5] (at 50.0 µM), 76% (active); in assay [6] (setting [7]), 2%; in assay [6] (setting [8]) it was 85% (active); in assay [6] (at 50.0 µM), 5.2%.

As to `CC1(C)[C@@H]2CC[C@]1(C)[C@@H](OC(=O)CSC#N)C2`, the growth inhibition in assay [1] (setting [7]) is 92% (active); in assay [1] (setting [8]) it was 99% (active); in assay [1] (at 50.0 µM), 99.4% (active); in assay [2] (setting [7]) it was 74% (active); in assay [2] (setting [8]), 100% (active); in assay [2] (at 50.0 µM), 99.6% (active). Moreover, the growth inhibition is 98% (active) in assay [3] (setting [7]); 100% (active) in assay [3] (setting [8]); 99.3% (active) in assay [3] (at 50.0 µM); 24% in assay [4] (setting [7]); 99% (active) in assay [4] (setting [8]); 98.8% (active) in assay [4] (at 50.0 µM). Besides, the growth inhibition is 95% (active) in assay [5] (setting [7]); 100% (active) in assay [5] (setting [8]); 99.6% (active) in assay [5] (at 50.0 µM); 75% (active) in assay [6] (setting [7]); 99% (active) in assay [6] (setting [8]); 99.2% (active) in assay [6] (at 50.0 µM).

`O=c1oc(-c2ccc(Cl)c([N+](=O)[O-])c2)ns1`: the growth inhibition was 1% in assay [1] (setting [7]); 92% (active) in assay [1] (setting [8]); 97.1% (active) in assay [1] (at 50.0 µM); 3% in assay [2] (setting [7]); 93% (active) in assay [2] (setting [8]); 95.3% (active) in assay [2] (at 50.0 µM). Further, the growth inhibition in assay [3] (setting [7]) is 4%; in assay [3] (setting [8]), 89% (active); in assay [3] (at 50.0 µM), 97.8% (active); in assay [4] (setting [7]) it was 4%; in assay [4] (setting [8]), 48%; in assay [4] (at 50.0 µM) it was 53.6%. Besides, the growth inhibition is 1% in assay [5] (setting [7]); 91% (active) in assay [5] (setting [8]); 97.2% (active) in assay [5] (at 50.0 µM); 2% in assay [6] (setting [7]); 98% (active) in assay [6] (setting [8]); 91.8% (active) in assay [6] (at 50.0 µM).

Regarding `COC(=O)c1ccc([N+](=O)[O-])o1`, the growth inhibition in assay [1] (setting [7]) is 7%; in assay [1] (setting [8]), 42%; in assay [1] (at 50.0 µM), 70.7% (active); in assay [2] (setting [7]), 7%; in assay [2] (setting [8]), 38%; in assay [2] (at 50.0 µM) it was 46.4%. Besides, the growth inhibition is 4% in assay [3] (setting [7]); 26% in assay [3] (setting [8]); 76.8% (active) in assay [3] (at 50.0 µM); -5% in assay [4] (setting [7]); 5% in assay [4] (setting [8]); 23.2% in assay [4] (at 50.0 µM). Also, the growth inhibition was 0% in assay [5] (setting [7]); 71% (active) in assay [5] (setting [8]); 62.1% in assay [5] (at 50.0 µM); 13% in assay [6] (setting [7]); 56% in assay [6] (setting [8]); 72.3% (active) in assay [6] (at 50.0 µM).

Take `OCC1(c2ccccc2)OC1c1ccccc1` (stereo not drawn): the growth inhibition in assay [1] (setting [7]) is -156%; in assay [1] (setting [8]), -20%; in assay [1] (at 50.0 µM) it was 72.1% (active); in assay [2] (setting [7]) it was -50%; in assay [2] (setting [8]) it was -27%; in assay [2] (at 50.0 µM), 62.6%. The growth inhibition in assay [3] (setting [7]) is -65%; in assay [3] (setting [8]), 16%; in assay [3] (at 50.0 µM), 37.6%; in assay [4] (setting [7]), -66%; in assay [4] (setting [8]) it was -34%; in assay [4] (at 50.0 µM), 69.5%. The growth inhibition is -71% in assay [5] (setting [7]); -51% in assay [5] (setting [8]); 74.8% (active) in assay [5] (at 50.0 µM); -146% in assay [6] (setting [7]); -44% in assay [6] (setting [8]); 68% in assay [6] (at 50.0 µM).

As for `CC(C)Cc1cc2c(cc1O)CCC1C2CC[C@@]2(C)C1CC[C@@H]2O` (stereo partly drawn), the growth inhibition was -10% in assay [1] (setting [7]); 97% (active) in assay [1] (setting [8]); 75.8% (active) in assay [1] (at 50.0 µM); -17% in assay [2] (setting [7]); 95% (active) in assay [2] (setting [8]); 80.4% (active) in assay [2] (at 50.0 µM). The growth inhibition is -12% in assay [3] (setting [7]); 97% (active) in assay [3] (setting [8]); 86.5% (active) in assay [3] (at 50.0 µM); -22% in assay [4] (setting [7]); 98% (active) in assay [4] (setting [8]); 89.3% (active) in assay [4] (at 50.0 µM). Further, the growth inhibition in assay [5] (setting [7]) is -34%; in assay [5] (setting [8]), 97% (active); in assay [5] (at 50.0 µM), 87% (active); in assay [6] (setting [7]), -11%; in assay [6] (setting [8]) it was 97% (active); in assay [6] (at 50.0 µM), 88.4% (active).

These data come from PubChem BioAssay (NCI).
